Results as given in PubChem BioAssay (NCATS).
Results filed as inconclusive are left out. Calls of active or inactive are those of the source. Calls come from the whole dose curve; as a rule, active = well fitted inhibition curve with a large enough effect; inconclusive = small, poorly fitted or top-dose-only effect; inactive = flat fitted curve, though single readings scatter.

System: HACAT
Experiment: qHTS assay to identify novel small-molecules to repurpose for Merkel cell carcinoma treatment (AID 1296009); note: nearly all actives have a fitted effect of over 60% in size
Conditions: MCC and control cell lines, CellTiter-Glo viability, 72 h; at 44.8 µM (top of the series) unless noted
In short: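 Dose-response viability screen; 72 hr exposure at 37 degree celsius; CellTiter-Glo added, 10 min room temperature, luminescence read; RLUs scaled between no-cell and DMSO wells.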

Row | SMILES | outcome
1 | CNC[C@H](O)c1cccc(O)c1 | inactive
2 | OC(CCN1CCCCC1)(c1ccccc1)C1CC2C=CC1C2 (stereo not drawn) | inactive
3 | O=NN(CCCl)C(=O)NCCCl | inactive
4 | O=C(Nc1ccc(F)c(C(F)(F)F)c1)Nc1nnc(-c2ccncc2)s1 | inactive
5 | Cc1c(C)c2c(c(C)c1O)CCC(C)(COc1ccc(CC3SC(=O)NC3=O)cc1)O2 (stereo not drawn) | inactive
6 | NC(N)=NC(=O)c1nc(Cl)c(N)nc1N | inactive
7 | COc1ccc(CCN2CCN(CCCc3ccccc3)CC2)cc1OC | inactive
8 | O=c1n(CCCN2CCN(c3cccc(Cl)c3)CC2)nc2ccccn12 | inactive
9 | N=c1nc(N2CCCCC2)cc(N)n1O | inactive
10 | CC(C[N+](C)(C)C)OC(N)=O (stereo not drawn) | inactive
11 | c1ccc([C@H]2CN3CCSC3=N2)cc1 | inactive
12 | CCCCNc1cc(C(=O)O)cc(S(N)(=O)=O)c1Oc1ccccc1 | inactive
13 | CC(C=CC1=C(C)CCCC1(C)C)=CC=CC(C)=CC(=O)O | inactive
14 | Cc1cn[nH]c1 | inactive
15 | CC(C)NCC(O)COc1ccc(COCCOC(C)C)cc1 (stereo not drawn) | inactive
16 | O=C1CCCC2=C1C(c1[nH]ncc1Cl)N=C(Nc1nc3ccccc3o1)N2 (stereo not drawn) | inactive
17 | CC(=O)Oc1ccccc1C(=O)O | inactive
18 | CCc1ccc(CCOc2ccc(CC3SC(=O)NC3=O)cc2)nc1 (stereo not drawn) | inactive
19 | NC(=O)c1cnccn1 | inactive
20 | Cc1cnc(NC(=O)C2=C(O)c3ccccc3S(=O)(=O)N2C)s1 | inactive
21 | O=C1CCC(N2C(=O)c3ccccc3C2=O)C(=O)N1 (stereo not drawn) | inactive
22 | C[C@H](NC(=O)Cc1cc(F)cc(F)c1)C(=O)N[C@@H]1C(=O)N(C)c2ccccc2-c2ccccc21 | inactive
23 | C[C@@H]1CN(Cc2ccc(F)cc2)[C@@H](C)CN1C(=O)c1cc2c(C(=O)C(=O)N(C)C)cn(C)c2cc1Cl | inactive
